Measurements published in the supplement of paper PMC11732987, “Enantioselective OTUD7B fragment discovery through chemoproteomics screening and high-throughput optimisation” (Communications Chemistry, 2025).

How the values were obtained:
Experiment in all cases: log2 ratio of Biotin-Ahx-Ub-VS probe labelling (fragment/DMSO); higher = less target engagement (more negative = stronger competition), active = hit call of the paper (q ≤ 0.05, log2 ratio ≤ -1)
Settings in all cases: compound concentration: 200 uM; treatment time: 3 h
[1] = biological target: T1, USP19 (UniProt O94966)
T1 sequence (whole entry): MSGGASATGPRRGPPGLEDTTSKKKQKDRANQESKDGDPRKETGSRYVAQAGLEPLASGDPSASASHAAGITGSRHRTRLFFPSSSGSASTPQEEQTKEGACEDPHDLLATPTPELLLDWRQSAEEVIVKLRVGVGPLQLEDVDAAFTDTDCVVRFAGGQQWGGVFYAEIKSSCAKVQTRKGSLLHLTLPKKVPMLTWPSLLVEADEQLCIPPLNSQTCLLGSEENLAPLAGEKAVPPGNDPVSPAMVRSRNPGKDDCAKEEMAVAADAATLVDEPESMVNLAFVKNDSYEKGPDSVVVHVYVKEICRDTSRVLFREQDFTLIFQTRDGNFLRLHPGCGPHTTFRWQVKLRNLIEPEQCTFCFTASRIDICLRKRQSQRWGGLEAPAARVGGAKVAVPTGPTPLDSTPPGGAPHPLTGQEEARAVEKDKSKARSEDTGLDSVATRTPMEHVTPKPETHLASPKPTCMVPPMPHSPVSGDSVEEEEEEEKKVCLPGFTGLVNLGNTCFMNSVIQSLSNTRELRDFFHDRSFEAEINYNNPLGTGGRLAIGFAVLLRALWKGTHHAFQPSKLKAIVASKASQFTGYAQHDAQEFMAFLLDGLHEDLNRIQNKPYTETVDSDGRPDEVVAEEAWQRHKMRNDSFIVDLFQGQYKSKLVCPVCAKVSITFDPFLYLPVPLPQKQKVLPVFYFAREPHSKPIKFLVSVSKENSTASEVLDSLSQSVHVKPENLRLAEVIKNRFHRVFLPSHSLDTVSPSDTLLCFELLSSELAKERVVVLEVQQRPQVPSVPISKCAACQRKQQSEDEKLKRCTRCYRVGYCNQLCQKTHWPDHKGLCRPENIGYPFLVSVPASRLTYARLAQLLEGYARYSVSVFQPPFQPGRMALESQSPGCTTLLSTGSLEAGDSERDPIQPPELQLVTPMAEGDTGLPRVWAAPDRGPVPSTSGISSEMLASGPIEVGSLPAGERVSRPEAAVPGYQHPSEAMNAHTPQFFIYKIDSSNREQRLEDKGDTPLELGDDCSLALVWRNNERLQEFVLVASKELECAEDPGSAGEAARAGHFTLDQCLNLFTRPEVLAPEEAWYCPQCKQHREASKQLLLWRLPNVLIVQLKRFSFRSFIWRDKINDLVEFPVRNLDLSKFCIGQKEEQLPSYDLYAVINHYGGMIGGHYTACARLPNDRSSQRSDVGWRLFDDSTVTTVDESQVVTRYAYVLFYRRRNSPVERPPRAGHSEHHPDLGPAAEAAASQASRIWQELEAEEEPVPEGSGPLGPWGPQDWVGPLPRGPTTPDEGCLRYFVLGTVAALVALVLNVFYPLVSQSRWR
Procedure, shortened: (§1)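 Average log2 ratios of fragment over vehicle were obtained by unpaired t-test from global-median-normalised Spectronaut label-free quantities. Proteins with ≥2 unique peptides were included. HEK293T lysate (495 µg per sample) was treated in triplicate with fragment at 200 µM or vehicle for 3 h, then with Biotin-Ahx-Ub-VS at 0.5 µM final for 1 h, and labelled DUBs were NeutrAvidin-enriched and run by diaPASEF LC-MS/MS.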

[2] = biological target: T2, USP22 (UniProt Q9UPT9)
T2 sequence (whole entry): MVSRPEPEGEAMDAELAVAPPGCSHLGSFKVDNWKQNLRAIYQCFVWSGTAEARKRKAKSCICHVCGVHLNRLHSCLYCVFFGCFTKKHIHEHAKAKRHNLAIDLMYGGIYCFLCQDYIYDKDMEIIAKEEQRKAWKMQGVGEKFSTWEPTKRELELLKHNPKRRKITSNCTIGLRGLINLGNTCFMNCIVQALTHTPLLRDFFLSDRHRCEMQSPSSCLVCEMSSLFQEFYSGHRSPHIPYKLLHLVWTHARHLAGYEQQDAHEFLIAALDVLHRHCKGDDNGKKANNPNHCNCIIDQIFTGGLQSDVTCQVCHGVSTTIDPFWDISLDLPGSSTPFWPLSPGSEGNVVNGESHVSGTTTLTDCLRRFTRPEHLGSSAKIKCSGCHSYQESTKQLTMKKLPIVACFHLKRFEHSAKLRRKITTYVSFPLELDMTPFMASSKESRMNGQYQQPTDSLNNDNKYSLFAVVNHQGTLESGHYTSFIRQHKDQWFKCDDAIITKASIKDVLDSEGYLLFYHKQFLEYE
Procedure, shortened: as §1

[3] = biological target: USP24 (UniProt Q9UPU5)
Chain of USP24 (Q9UPU5 whole entry): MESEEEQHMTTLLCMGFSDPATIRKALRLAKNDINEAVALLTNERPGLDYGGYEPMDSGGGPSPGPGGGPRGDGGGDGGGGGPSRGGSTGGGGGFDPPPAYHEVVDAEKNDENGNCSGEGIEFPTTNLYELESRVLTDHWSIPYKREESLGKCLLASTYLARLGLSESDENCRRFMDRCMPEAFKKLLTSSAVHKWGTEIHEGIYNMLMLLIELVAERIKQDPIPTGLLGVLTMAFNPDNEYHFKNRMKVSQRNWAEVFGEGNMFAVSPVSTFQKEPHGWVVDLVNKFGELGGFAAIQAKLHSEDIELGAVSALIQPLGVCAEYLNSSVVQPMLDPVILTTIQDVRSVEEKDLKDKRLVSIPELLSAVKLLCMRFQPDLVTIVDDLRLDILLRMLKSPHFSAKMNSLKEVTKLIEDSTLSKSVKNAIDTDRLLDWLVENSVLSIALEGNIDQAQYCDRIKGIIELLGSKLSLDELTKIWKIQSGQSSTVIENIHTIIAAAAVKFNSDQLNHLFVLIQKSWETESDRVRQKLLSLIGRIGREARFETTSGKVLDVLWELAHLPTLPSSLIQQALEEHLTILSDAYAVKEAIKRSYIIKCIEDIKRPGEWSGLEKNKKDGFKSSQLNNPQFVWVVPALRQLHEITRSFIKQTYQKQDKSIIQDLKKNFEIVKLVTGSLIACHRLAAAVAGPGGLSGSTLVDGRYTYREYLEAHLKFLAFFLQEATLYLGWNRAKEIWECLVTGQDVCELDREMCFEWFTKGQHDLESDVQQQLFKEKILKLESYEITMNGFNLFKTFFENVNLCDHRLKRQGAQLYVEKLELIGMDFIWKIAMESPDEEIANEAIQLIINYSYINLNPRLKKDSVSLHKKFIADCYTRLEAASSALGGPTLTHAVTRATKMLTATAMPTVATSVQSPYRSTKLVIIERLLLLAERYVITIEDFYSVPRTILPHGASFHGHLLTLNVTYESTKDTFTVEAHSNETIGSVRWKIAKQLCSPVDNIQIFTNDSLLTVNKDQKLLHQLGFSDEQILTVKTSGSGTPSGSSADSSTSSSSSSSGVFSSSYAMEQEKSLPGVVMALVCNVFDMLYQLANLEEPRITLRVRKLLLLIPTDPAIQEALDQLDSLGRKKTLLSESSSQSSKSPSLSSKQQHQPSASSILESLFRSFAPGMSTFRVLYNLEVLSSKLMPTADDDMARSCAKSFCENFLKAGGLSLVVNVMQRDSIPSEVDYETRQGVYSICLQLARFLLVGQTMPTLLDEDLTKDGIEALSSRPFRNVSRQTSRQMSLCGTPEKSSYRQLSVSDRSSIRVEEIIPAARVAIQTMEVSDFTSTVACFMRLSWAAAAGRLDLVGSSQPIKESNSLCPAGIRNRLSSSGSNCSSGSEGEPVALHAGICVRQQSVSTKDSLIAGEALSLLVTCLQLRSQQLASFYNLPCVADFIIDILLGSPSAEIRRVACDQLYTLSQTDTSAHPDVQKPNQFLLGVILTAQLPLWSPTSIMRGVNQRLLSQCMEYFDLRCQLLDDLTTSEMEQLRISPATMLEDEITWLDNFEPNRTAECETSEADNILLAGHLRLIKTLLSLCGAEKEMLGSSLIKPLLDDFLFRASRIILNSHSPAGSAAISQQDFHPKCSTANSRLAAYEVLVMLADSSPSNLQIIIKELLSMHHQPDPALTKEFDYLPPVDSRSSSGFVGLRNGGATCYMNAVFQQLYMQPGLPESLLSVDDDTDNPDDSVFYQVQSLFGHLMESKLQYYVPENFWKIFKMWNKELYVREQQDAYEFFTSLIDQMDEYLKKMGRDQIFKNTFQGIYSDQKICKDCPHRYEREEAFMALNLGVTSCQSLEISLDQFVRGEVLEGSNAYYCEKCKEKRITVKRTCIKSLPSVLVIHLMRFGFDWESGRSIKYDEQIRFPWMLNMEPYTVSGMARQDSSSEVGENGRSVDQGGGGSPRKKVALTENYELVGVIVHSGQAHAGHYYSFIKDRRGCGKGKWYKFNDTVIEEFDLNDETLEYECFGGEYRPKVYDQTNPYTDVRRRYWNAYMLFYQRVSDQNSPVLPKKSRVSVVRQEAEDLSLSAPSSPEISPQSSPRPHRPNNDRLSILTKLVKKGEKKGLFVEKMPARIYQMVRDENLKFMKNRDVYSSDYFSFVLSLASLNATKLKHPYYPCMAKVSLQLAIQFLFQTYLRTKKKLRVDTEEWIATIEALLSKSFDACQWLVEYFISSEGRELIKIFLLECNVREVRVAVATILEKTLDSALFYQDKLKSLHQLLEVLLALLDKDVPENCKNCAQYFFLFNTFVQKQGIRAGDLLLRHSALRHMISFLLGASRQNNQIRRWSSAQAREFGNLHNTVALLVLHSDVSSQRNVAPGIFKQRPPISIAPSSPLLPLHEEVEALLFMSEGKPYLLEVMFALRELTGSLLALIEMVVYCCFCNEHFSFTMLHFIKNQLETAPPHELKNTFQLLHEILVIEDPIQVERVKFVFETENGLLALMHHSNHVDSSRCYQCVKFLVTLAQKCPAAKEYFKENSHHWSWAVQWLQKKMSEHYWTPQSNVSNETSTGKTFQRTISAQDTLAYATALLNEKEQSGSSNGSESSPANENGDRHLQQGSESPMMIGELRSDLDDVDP
Procedure, shortened: as §1

[4] = biological target: T3, USP25 (UniProt Q9UHP3)
T3 sequence (whole entry): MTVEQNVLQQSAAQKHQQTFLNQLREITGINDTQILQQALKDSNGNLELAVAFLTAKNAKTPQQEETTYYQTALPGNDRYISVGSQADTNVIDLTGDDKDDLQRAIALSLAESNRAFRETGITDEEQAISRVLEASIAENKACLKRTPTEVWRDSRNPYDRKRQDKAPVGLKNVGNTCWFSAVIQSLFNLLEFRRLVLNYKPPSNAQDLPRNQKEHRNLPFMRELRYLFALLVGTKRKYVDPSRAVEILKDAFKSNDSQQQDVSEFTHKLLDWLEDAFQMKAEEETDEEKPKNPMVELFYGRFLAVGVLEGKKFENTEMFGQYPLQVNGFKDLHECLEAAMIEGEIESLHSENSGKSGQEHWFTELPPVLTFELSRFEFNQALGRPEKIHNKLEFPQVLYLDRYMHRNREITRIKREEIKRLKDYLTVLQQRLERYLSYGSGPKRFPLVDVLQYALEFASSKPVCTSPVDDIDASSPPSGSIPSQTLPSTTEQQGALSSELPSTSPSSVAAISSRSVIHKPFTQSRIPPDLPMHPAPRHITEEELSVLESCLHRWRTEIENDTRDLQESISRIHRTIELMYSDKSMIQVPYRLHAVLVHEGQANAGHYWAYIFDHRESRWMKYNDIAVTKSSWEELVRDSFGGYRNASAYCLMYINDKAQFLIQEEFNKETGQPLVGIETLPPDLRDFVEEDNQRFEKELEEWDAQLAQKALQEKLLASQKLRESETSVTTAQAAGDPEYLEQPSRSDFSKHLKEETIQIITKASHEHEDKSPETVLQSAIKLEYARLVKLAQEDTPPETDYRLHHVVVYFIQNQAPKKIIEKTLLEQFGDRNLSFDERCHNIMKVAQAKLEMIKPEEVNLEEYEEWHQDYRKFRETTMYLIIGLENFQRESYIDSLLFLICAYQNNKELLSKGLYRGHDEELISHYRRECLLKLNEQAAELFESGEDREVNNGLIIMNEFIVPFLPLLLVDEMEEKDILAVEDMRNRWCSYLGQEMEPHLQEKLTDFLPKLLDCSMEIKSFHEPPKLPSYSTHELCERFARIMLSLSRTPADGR
Procedure, shortened: as §1

[5] = biological target: T4, USP28 (UniProt Q96RU2)
T4 sequence (whole entry): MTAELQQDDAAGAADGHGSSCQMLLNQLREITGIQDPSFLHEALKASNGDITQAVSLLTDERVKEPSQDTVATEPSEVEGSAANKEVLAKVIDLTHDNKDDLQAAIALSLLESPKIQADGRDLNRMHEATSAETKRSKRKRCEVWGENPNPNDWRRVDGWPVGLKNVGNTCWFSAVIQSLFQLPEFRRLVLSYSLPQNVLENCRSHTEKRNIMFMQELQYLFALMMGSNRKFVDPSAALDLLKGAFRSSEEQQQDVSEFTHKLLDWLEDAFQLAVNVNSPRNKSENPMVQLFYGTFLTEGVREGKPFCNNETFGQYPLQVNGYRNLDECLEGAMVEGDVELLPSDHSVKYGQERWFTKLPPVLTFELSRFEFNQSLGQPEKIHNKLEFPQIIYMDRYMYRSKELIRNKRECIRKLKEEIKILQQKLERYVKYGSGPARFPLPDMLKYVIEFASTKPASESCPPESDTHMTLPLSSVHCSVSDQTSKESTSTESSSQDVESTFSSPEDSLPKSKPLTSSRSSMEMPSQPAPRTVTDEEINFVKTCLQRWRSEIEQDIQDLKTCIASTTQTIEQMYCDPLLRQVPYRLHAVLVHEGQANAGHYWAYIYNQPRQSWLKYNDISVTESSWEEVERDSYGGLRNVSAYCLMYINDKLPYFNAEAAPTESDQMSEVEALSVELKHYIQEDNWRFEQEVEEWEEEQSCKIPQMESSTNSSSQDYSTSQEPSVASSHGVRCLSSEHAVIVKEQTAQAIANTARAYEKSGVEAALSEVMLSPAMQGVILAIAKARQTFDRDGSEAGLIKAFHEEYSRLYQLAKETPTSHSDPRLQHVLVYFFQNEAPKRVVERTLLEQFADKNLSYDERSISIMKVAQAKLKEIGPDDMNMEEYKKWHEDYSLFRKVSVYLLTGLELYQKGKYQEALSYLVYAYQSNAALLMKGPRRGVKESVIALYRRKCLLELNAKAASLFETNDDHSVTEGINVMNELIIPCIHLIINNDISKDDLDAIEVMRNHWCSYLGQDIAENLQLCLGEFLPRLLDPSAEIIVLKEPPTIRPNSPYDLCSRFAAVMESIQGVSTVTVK
Procedure, shortened: as §1

Measured: log2 ratio of Biotin-Ahx-Ub-VS probe labelling

CCC(NC(=O)CCl)c1ccc(Cl)cc1 (stereo not given)
inactive: [1] -0.0763 | [2] -0.735 | [3] -0.327 | [4] -0.24 | [5] -0.504
